# TGFb SMAD3 inh: qHTS for Inhibitors of TGF-b; HepG2 CAGA-GFP TGF-b/SMAD3 reporter, GFP fluorescence, 18 h; TGF-beta stimulated, 500 pg/mL final; Potency, µM (doses to about 46.1 µM), inactives show top-dose activity, negative = inhibition, actives largely listed as inhibitors; hit rate 1.2% among 410,000; AID 588855, 2011; further: on the % scale 0 is the no-effect control and ±100 the full control effect; nearly all actives have a fitted effect of over 65% in size
#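 HEPG2 CAGA-GFP, 1000 cells/well; 2 h settle, 37 C; cpd via pin tool; TGF-b 500 pg/mL final; 18 h, 37 C; GFP imaging ex488/em500-530; %Activity normalised to -TGF-b and +DMSO controls; CRC fit, curve class.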
# Nrf2 block: Nrf2 qHTS screen for inhibitors | A549 ARE-Fluc reporter, luciferase luminescence, 18-24 h | Potency, µM (titrated, usually from 46 µM), for the others: at the top dose activity change, negative = inhibition, usual class: inhibitors | hit rate 2.1% among 360,000 | AID 504444, 2011; further: on the % scale 0 is the no-effect control and ±100 the full control effect; nearly all actives have a fitted effect of over 60% in size
#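 Reporter: ARE-Fluc in A549. Exposure: 18-24 h, 37 °C, 5% CO2, 5% FBS OPTI-MEM. Readouts: fluorescent cytotoxicity (CellTiter-Fluor), then luminescent Nrf2 signal after BugLite.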
# A549 tox: Nrf2 qHTS screen for inhibitors: counterscreen for cytotoxicity; A549 ARE-Fluc cells, CellTiter-Fluor viability, 18-24 h; Potency, µM (doses to about 46 µM), for inactives: top-dose activity change, negative = cytotoxicity, usual class: inhibitors; hit rate 0.16% among 390,000; AID 504648, 2011; further: on the % scale 0 is the no-effect control and ±100 the full control effect
#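 Cytotoxicity counterscreen: CellTiter-Fluor fluorescence was measured in A549 ARE_Fluc cells after 18-24 h of compound exposure in a concentration series. The subsequent BugLite luminescent read reports ARE-luciferase activity.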
# HepG2 viability: qHTS for Inhibitors of TGF-b: Cytotox Counterscreen; hit rate 0.76% among 410,000; HepG2 CAGA-GFP viability, ATP luminescence, 18 h; AID 588856, 2011; Potency, µM (doses to about 46.1 µM), inactives show at the top dose activity change, negative = cytotoxicity, actives largely listed as cytotoxic
#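 CellTiter-Glo luminescence gave cytotoxicity after 18 hours at 37 degrees C. The cells were HepG2 CAGA-GFP in 1% FBS DMEM, stimulated with 500 pg/mL TGF-beta after compound addition. %Activity was normalised to no-cell wells (complete cell-killing) and DMSO (no toxicity), and curves were fitted and classified.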
# Nrf2 ARE act: qHTS of Nrf2 Activators; AREc32 ARE-luciferase reporter (MCF7-derived line), luminescence, 24 h; Potency, µM (doses to about 46.1 µM), inactives show at the highest dose activation, most hits filed as activators; hit rate 0.31% among 410,000; AID 624171, 2012; further: % of control where 0% means no effect; nearly all actives have a fitted effect of over 65% in size
#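 Each well held 1000 AREc32 cells, which were incubated with compound for 24 hr at 37 deg C after overnight attachment, and ARE reporter activity was quantified by firefly luciferase luminescence.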
# * marks the source's active call; other numbers are inactive results; ? = inconclusive; / = no result shown; [ ] = remark or other dose. A selection: hits, their analogues and other compounds. The true share with any hit is near 3.6%. The call rests on the fitted dose curve; in most records, active means well fitted curve in the direction sought with a large enough effect; inconclusive means small, poorly fitted or top-dose-only effect, or another doubt; inactive means no such curve, though single readings can be large; an effect the other way counts as inactive or inconclusive. Potency means the concentration at half of the fitted maximal effect.
SMILES,TGFb SMAD3 inh,Nrf2 block,A549 tox,HepG2 viability,Nrf2 ARE act
CCCCOc1ccc(Br)cc1CSC(=N)N,20µM*,?,-10.7%,-101.3%,8.8%
COc1ccc(CCNC(=O)c2ccc3ccccc3n2)cc1OC,0.6%,23.1µM*,-13.1%,2.0%,4.3%
S=C1SCN(Cc2ccco2)CN1Cc1ccco1,?,-6.9%,-10.9%,-67.1%,21.0%
CC(C)CC(=O)NC(=S)Nc1cccc(NC(=O)c2ccccc2)c1,?,14.6µM*,-15.7%,-10.8%,3.6%
CCCN1CCN(C(=O)c2cc(COc3ccc4ncccc4c3)on2)CC1,-27.3%,5.17µM*,-18.2%,-9.8%,2.2%
CCOCc1cc(CN2CCN(c3cccc(Cl)c3)CC2)c(O)c2ncccc12,2µM*,?,3.8%,-22.2%,0.5%
CCC(C)[C@H]1COCCS(=O)(=O)N1Cc1ccccc1F (some centres not stated),?,3.5%,-0.9%,-19.2%,0.3%
CCn1cc(C(=O)N2CCCC2)c(=O)c2cc(S(=O)(=O)N3CCC(C)CC3)ccc21,4.9%,-6.4%,-2.9%,13.6%,0.2%
Cc1ccc(S(=O)(=O)Nc2ccc(N=Nc3ccc(O)cc3)cc2)cc1,?,-10.9%,-18.7%,6.9%,5.1%
Cc1cc(O)ccc1Nc1nc(-c2cccnc2)cs1,-13.1%,?,6.8%,5.8%,?
Cn1c(=O)n(C)c2cc(NS(=O)(=O)c3ccccc3)c(NCc3ccccc3)cc21,-10.4%,?,2.1%,-33.4%,12.6µM*
FC(F)(F)c1cc(-c2ccc(Cl)cc2)nc(NCc2cccnc2)n1,-7.5%,14.6µM*,6.4%[1.84 µM],-35.8%,3.0%
CSCCC(NS(=O)(=O)c1ccc(Cl)cc1)C(=O)OCC(=O)c1c(C)[nH]c2ccccc12 (configuration not stated),?,18.4µM*,?,-82.4%,5.2%
Cc1cc(C)c(C(=O)/C=C/c2ccc(C(C)C)cc2)c(=O)[nH]1,?,18.4µM*,-19.3%,-61.9%,-1.0%
O=C(C[n+]1ccc(C(=O)NCc2ccccc2)cc1)c1ccc2c(c1)OCCO2,-10.2%,-18.0%,1.8%,2.9%,0.4%
CC(C)NC(=O)Nc1ccc2c(c1)C(=O)N([C@H](C)CO)C[C@H](C)[C@@H](CN(C)Cc1ccc(C(F)(F)F)cc1)OCCCC[C@H](C)O2,15.8µM*,/,/,-35.9%,-2.5%
CCCCCCCCN1[C@@H](CC(=O)O)c2cc(F)ccc2S1(=O)=O,-2.6%,4.8%,-0.8%,-15.3%,-0.6%
O=C(NNc1ccc([N+](=O)[O-])cc1)Nc1ccccc1,8.8%,?,-14.3%,-6.6%,3.0%
COc1ccc(C(=O)Nc2cccc(-c3nc4ncccc4o3)c2C)cc1OC,20.8%,18.4µM*,?,20.3%,0.3%
C[C@@H]1CN([C@@H](C)CO)C(=O)c2cc(NS(C)(=O)=O)ccc2O[C@H]1CN(C)Cc1ccc(Oc2ccccc2)cc1,?,13.2%,-4.4%,-12.4%,4.2%
O=C(Nc1ccc(NC(=S)NC(=O)c2ccccc2Cl)cc1)c1cccc(Cl)c1,0.7%,18.4µM*,2.2%,-5.9%,4.8%
CCSc1nnc(NC(=O)CSc2nc3c(c(=O)n2CC)SC(C)C3)s1 (configuration not stated),-1.6%,18.4µM*,-13.7%,11.6%,-0.3%
CCCCCC(=O)Nc1ccc(C(=O)COC(=O)Cn2cnc3c2c(=O)n(C)c(=O)n3C)cc1,4.7%,?,0.7%,0.0%,5.2%
Cc1ccc(NC(=S)N/N=C/c2ccc([N+](=O)[O-])s2)cc1,?,?,23.1µM*,-70.9%,-1.3%
Cc1ccc(S(=O)(=O)Nc2nc(-c3ccccc3)cs2)cc1,-9.8%,-4.3%,3.1%,10.4%,0.0%
SMILES,TGFb SMAD3 inh,Nrf2 block,A549 tox,HepG2 viability,Nrf2 ARE act
O=C(Nc1ccccc1)c1ccc(CN2CCc3ccccc3C2)cc1,1.7%,23.8%,0.8%,-18.3%,8.3%
CCOC(=O)c1ccc(NC(=O)CSc2nnc(Cn3c(=O)sc4ccccc43)n2C)cc1,14.5%,9.4%,7.3%,-11.2%,-0.8%
C=CCNC(=S)Nc1ccc(C)c(S(=O)(=O)N2CCCCC2)c1,10.3%,-6.8%,1.0%,0.6%,0.3%
O=c1[nH]n(Cc2ccccc2)c(=O)c2ccccc12,3.9%,/,-3.0%,-16.0%,5.01µM*
CCN(CCNCC(O)COc1ccccc1C(C)C)c1cccc(C)c1 (configuration not stated),?,5.2%,-6.8%,15.8µM*,-1.7%
Cc1cccc(NC(=O)CN2C(=O)C(c3ccc(F)cc3)=NC23CCCCCC3)c1,/,-24.1%,-18.0%,-29.9%,0.1%
COc1ccc(NC(=O)c2c(C)noc2-c2snnc2C)cc1,-10.0%,?,-6.5%,-0.4%,-0.5%
C=CCOC(=O)C1=C(C)Nc2nnnn2C1c1cccc(OC)c1OC (configuration not stated),24.7%,-11.1%,-6.7%,-22.1%,4.0%
Cc1ccc(S(=O)(=O)n2nccc2-c2c(-c3ccccc3)noc2C)cc1,?,18.4µM*,-2.0%,-9.6%,0.4%
NC(Cc1ccc(C(F)(F)F)cc1)c1csc(Nc2cc(NCc3ccco3)ncn2)n1 (configuration not stated),?,/,/,20µM*,-3.7%
O=C(O)/C=C/C(=O)N1CCN(S(=O)(=O)c2cccc(C(F)(F)F)c2)CC1,-7.1%,11.3%,2.5%,-1.1%,0.0%
CC1CCC2(CC1)NC(=O)N(CC(=O)Nc1cccc(S(=O)(=O)N3CCCCC3)c1)C2=O (configuration not stated),2.2%,18.4µM*,-1.5%,-22.1%,-0.9%
CC(C)N(Cc1nccn1C)C(=O)c1cc(COc2ccc3ncccc3c2)on1,-14.2%,13µM*,-11.5%,-2.8%,0.1%
Cc1cc(C)c2nc(N(CCCN(C)C)C(=O)c3ccc(S(=O)(=O)N4CCCCCC4)cc3)sc2c1,15.8µM*,3.3%,-27.1%,-74.3%,5.1%
CC(C)C[C@H]1CNC(=S)N1CC1CCCN1C[C@H](CC(C)C)N1C[C@H](Cc2ccc(O)cc2)N(CC2CCCCCC2)C1=S (some centres not stated),?,?,-20.2%,-54.2%,0.1%
Cc1ccc2occ(/C=N/NC(=O)[C@@H](N)Cc3ccccc3)c(=O)c2c1,-22.2%,3.7%,-3.6%,10µM*,0.7%
CCc1ccc(OCc2n[nH]c(=S)n2Cc2ccccc2)cc1,?,-2.8%,0.1%,-28.4%,0.0%
CCCCC(=O)Nc1ccc(C)c(S(=O)(=O)N2CCCCCC2)c1,?,16.4µM*,?,-19.5%,5.3%
COc1ccc(C)c2sc(=NC(=O)c3ccccc3)n(C)c12,-7.7%,?,27.9%,-12.0%,20.6%
COc1ccc(OCCn2c(=N)n(CCO)c3ccccc32)cc1,-10.2%,9.0%,11.1%,-24.9%,-0.1%
CN1CCN(c2oc(COc3ccc(-c4ccccc4)cc3)nc2C#N)CC1,-21.1%,16.4µM*,?,5.1%,2.9%
O=C(c1ccccc1)C(CCC(CN1CCOCC1)C(=O)c1ccccc1)CN1CCOCC1 (configuration not stated),?,23.1µM*,-17.0%,-104.2%,-3.7%
